Rows were chosen to be rich in hits. Some 0.82% of all compounds tested hit in one or more screens of this group.
DUSP3 inh: blocks human VHR1 dual specificity phosphatase; 290,000 compounds, 0.52% hits; P51452; AID 1654; recombinant VHR phosphatase, pNPP absorbance; inhibition, % at 13.3 µM; in the data active = inhibition above about 50%
TcdB inh: inhibitors of Clostridioides difficile toxin B glycohydrolase; P18177; TcdB glycohydrolase enzymatic assay, plate reader; inhibition, % at 9.99 µM; 350,000 compounds, 0.24% hits; AID 652162; in the data active = inhibition above about 10%
PrPC TRFRET: reduces human prion protein on the cell surface. P04156. cell surface PrPC, TR-FRET read-out. inhibition, % at 13.8 µM. 370,000 compounds, 0.43% hits. AID 720596; in the data active = inhibition above about 24%; note: 0% = median of the test wells and 100% = reference compound wells
The depositor's hits bear a star; / = not tested or not shown.

SMILES	DUSP3 inh	TcdB inh	PrPC TRFRET
CCC(=O)N(C)C[C@H]1Oc2ncc(-c3ccccc3C)cc2C(=O)N([C@H](C)CO)C[C@H]1C	/	2	/
O=C(Nc1cccc(S(=O)(=O)Nc2ccc(Cl)cc2)c1)c1ccc(Cl)nc1	13	1	29*
O=[N+]([O-])c1cc(S(=O)(=O)N2CCCC2)ccc1NN=C1CCCCC1	3	0	-4
O=C(O)c1ccc(NC(=O)C2C3CCC(C3)C2C(=O)O)cc1 (configuration not stated)	12	/	0
COc1ccc(NC(=O)CN(C)C(=O)c2ccccc2OC)cc1	51*	1	4
O=C(C[C@@H]1CC[C@@H]2[C@H](COC[C@@H](O)CN2C(=O)Nc2ccc(Cl)c(Cl)c2)O1)NCc1ccncc1	/	11*	/
COc1cccc(-c2ccnc3[nH]n(-c4ccccc4)c(=O)c23)c1	51*	1	-10
Cc1cc(=O)oc2cc(OCC(=O)NCCc3ccccc3)ccc12	58*	-2	12
CCOC(=O)N1CCN=C1SCc1ccc(Cl)c(Cl)c1	15	12*	-1
Cc1cccn2c(=O)c(/C=C(\C#N)C(=O)NCc3ccco3)c(N3CCCC(C)C3)nc12 (configuration not stated)	55*	1	-4
CCn1nc(C)cc1C(=O)N1CCCC(C(=O)c2ccc3ccccc3c2)C1 (configuration not stated)	21	1	6
CCOC(=O)C1CCCN(C2=NC(=O)/C(=C/c3ccc(N(C)C)cc3)S2)C1 (configuration not stated)	53*	0	-20
O=C(CSc1nc2ccc(Cl)cc2[nH]1)NC1CCCc2ccccc21 (configuration not stated)	8	4	6
COc1ccccc1S(=O)(=O)N[C@@H]1CC[C@@H](CC(=O)N2CCOCC2)O[C@H]1CO	/	-1	/
Cc1cccc(C(=O)Nc2scc(-c3ccc(Br)cc3)c2C(=O)O)c1	/	2	6
O=C(CSCCO)Nc1ccc([N+](=O)[O-])cc1	52*	-1	1
O=C1/C(=C/c2cccnc2)SC(=NCc2ccccc2)N1Cc1ccccc1	-6	10*	-6
C[C@@H]1CCCCO[C@H](CN(C)S(=O)(=O)c2cn(C)cn2)[C@@H](C)CN([C@H](C)CO)C(=O)c2cc(NS(=O)(=O)c3cn(C)cn3)ccc2O1	/	-8	/
CCOC(=O)[C@]12Cc3cc(Cl)ccc3[C@H]1N(Cc1ccccc1)C(=O)c1cc(OC)ccc12	/	-1	17
COc1ccc2c3c([nH]c2c1)[C@H](CO)N(C(=O)C1CCCC1)CC31CCN(Cc2nccs2)CC1	/	0	/
COc1cccc(S(=O)(=O)N(C)C[C@H]2Oc3ncc(-c4cccc(C(=O)N(C)C)c4)cc3C(=O)N([C@H](C)CO)C[C@@H]2C)c1	/	0	/
CC(=O)Nc1ccc(NC(=O)CCN2C(=O)c3ccccc3C2=O)cc1	10	2	4
O=C(Nc1nccs1)c1ccc(NC(=O)C2CC=CCC2C(=O)O)cc1 (configuration not stated)	53*	1	7
C[C@@H]1CCCCO[C@H](CN(C)C(=O)Cc2ccccc2)[C@@H](C)CN([C@@H](C)CO)C(=O)c2cc(NC(=O)CCCN(C)C)ccc2O1	/	1	/
CCCCC(=O)NC(c1ccc(C(C)C)cc1)c1ccc2cccnc2c1O (configuration not stated)	13	1	13
SMILES	DUSP3 inh	TcdB inh	PrPC TRFRET
COc1ccc2c3c([nH]c2c1)[C@H](CO)N(C(=O)c1cccnc1)CC31CCN(C(=O)c2cccnc2)CC1	/	1	/
C[C@@H]1CCCCO[C@H](CN(C)Cc2ccccc2)[C@H](C)CN([C@H](C)CO)C(=O)c2cc(NC(=O)NC3CCCCC3)ccc2O1	/	-1	/
COc1cc2ncnc(Nc3cccc(Cl)c3)c2cc1OC	26	/	/
Cc1ccc(C(=O)NCCCNCCCNC(=O)c2ccc(C)nc2)cn1	4	/	2
CCCCn1c(-c2ccccc2C)nc2cc3[nH]c(=O)c(C(C)C)nc3cc21	24	11*	3
Cc1ccc2nc3c(cc(C(=O)NC4CCCC4)c(=N)n3C3CCCCC3)c(=O)n2c1	58*	-1	-21
COc1cc(NC(=O)Nc2ccc3c(c2)OCO3)cc(OC)c1OC	11	1	3
O=[N+]([O-])c1cc(S(=O)(=O)N2CCCCC2)ccc1NCc1cccc(Cl)c1	51*	/	-1
CCC(=O)N1CC[C@@H]2[C@@H](CO)Nc3ccc(C#Cc4ccccc4F)cc3[C@@H]21	/	0	/
Cc1ccc2ncnc(Nc3ccccc3)c2c1	19	2	6
CCOc1ccccc1CN1CCNC(=O)C1CC(=O)NC1CCCCCC1 (configuration not stated)	-4	0	2
CC(C)NC(=O)N[C@@H]1CC[C@@H](CC(=O)NCc2ccc(Oc3ccccc3)cc2)O[C@H]1CO	/	-1	/
O=C(C[C@H]1CC[C@H]2[C@@H](COC[C@H](O)CN2C(=O)Nc2ccc(Cl)c(Cl)c2)O1)NCc1ccccc1	/	0	/
COc1ccc2c3c(cccc13)C(=O)N(O)C2=O	-11	2	-19
O=C(N[C@H]1CC[C@H](CCNC(=O)C2CCCC2)O[C@@H]1CO)c1ccccn1	/	-1	/
C[C@@H]1CN([C@H](C)CO)C(=O)c2cc(C#CC3(O)CCCC3)cnc2O[C@H]1CN(C)S(C)(=O)=O	/	1	/
C[C@@H]1CN([C@@H](C)CO)S(=O)(=O)c2ccc(-c3ccncc3)cc2O[C@@H]1CN(C)Cc1ccccc1	/	0	/
COc1ccc(S(=O)(=O)Nc2ccc3c(c2)C(=O)N([C@H](C)CO)C[C@H](C)[C@@H](CN(C)CC2CC2)O3)cc1	/	0	/
O=C(C[C@H]1C=C[C@H](NC(=O)c2cccc(F)c2)[C@@H](CO)O1)NCCN1CCCC1	/	-2	/
C[C@@H]1CN([C@H](C)CO)S(=O)(=O)c2ccc(C3=CCCCC3)cc2O[C@H]1CN(C)Cc1cccc(C(=O)O)c1	/	-1	/
O=C(c1cccc(F)c1)N1C[C@H]2[C@@H](c3ccccc31)[C@@H](CO)N2C(=O)c1cccc(F)c1	/	0	/
CN1C(=O)c2cc(NC(=O)c3ccccc3)ccc2OC[C@@H]2O[C@@H](CC(=O)NCC3CC3)CC[C@H]21	/	0	/
CO[C@@H]1CN(C)C(=O)c2ccc(NC(=O)c3ccc(F)cc3)cc2OC[C@@H](C)N(C)C[C@@H]1C	/	0	/
O=C(CSc1nnc(CNC(=O)c2ccco2)o1)Nc1ccc(F)cc1F	52*	1	-11
O=C(Nc1sc2c(c1C(=O)O)CCC2)c1ccccc1	52*	/	-8
SMILES	DUSP3 inh	TcdB inh	PrPC TRFRET
O=C(c1cccnc1)N1CCc2ccccc21	-9	/	0
CC(C)C(=O)Nc1c(C(=O)N2CCN(c3ncccn3)CC2)oc2ccccc12	53*	2	1
COC(=O)c1[nH]c2c(c1C)C(=O)CC(c1cc(OC)c(OC)c(OC)c1)C2 (configuration not stated)	52*	0	14
NC(c1csc(NC(=O)Nc2ccccc2)n1)C1CCCCC1 (configuration not stated)	/	0	15
COc1ccccc1Cc1c(-c2ccc(OC)c(OC)c2)nc2c(C)cc(Br)cn12	/	0	3
COc1cccc(/C=N/n2c(C3CCCCC3)n[nH]c2=S)c1O	-4	2	3

High-throughput results: PubChem BioAssay, several laboratories
